Test results: publication PMC5540273 (PLoS ONE, 2017)

The molecules below were run on CSNK1A1. Conditions: concentration: 1 μM, replicates: in singlicate; n = 1.
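Note: KINOMEscan kinase panel screen.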

In order of falling “%Inh” value:
1. O=C(O)C(F)(F)F.O=c1[nH]ccc2nc(N[C@@H]3CCNC3)nc(Nc3ccc4c(c3)S(=O)(=O)CC4)c12 [GSK2181306]  97.7%
2. CCOc1nccc(-c2c(-c3ccc(F)cc3)ncn2C2CCNCC2)n1 [SB-249175]  97.4%
3. Cl.Cl.NCC(NC(=O)c1cc(-c2cccnc2)c(-c2ccnc3[nH]ccc23)s1)c1ccccc1 (stereo not shown) [GSK1323434]  91.5%
4. Cl.Cl.NC(CNC(=O)c1cc(Br)c(-c2ccnc3[nH]ccc23)s1)c1ccccc1 (stereo not shown) [GSK1322949]  87%
5. Cc1cccc(Nc2nc(NCCN)ncc2C(N)=O)c1 [GSK1292139]  72%
6. CC(C)(C)c1ccc(C(=O)Nc2cn3cc(-n4ccnc4)ccc3n2)cc1  60%
7. CN1CCN(Cc2ccc(NC(=O)Nc3ccc(N(C)c4ccnc(Nc5ccc(CS(C)(=O)=O)cc5)n4)cc3)cc2)CC1.Cl [GW827654]  30%
8. CN(C)CCNS(=O)(=O)c1ccc(-c2ccnc3[nH]ccc23)cc1 [GSK977620]  29%
9. O=C(Nc1n[nH]c2nc(-c3ccccc3O)ccc12)C1CC1 [SB-711880]  25%
10. CN(c1ccc(NC(=O)N2CCN(CCCN3CCOCC3)CC2)cc1)c1ccnc(Nc2ccc(CS(C)(=O)=O)cc2)n1.Cl [GW830899]  25%
11. CCNC(=O)/C=C/c1n[nH]c2cc(Sc3ccccc3C(=O)NC)ccc12  21%
12. COc1ccc(C)c(Nc2ccnc(Nc3ccc(-c4cnc[nH]4)cc3)n2)c1.Cl [GW784041]  21%
13. Cc1ccc(NC(=O)c2cccc(N3CCCCC3)c2)cc1-c1ccc(C(=O)NCC2CC2)cc1 [GSK1917008]  20%
14. CSc1ccc(NC2=C(c3ccc(Cl)cc3)C(=O)NC2=O)cc1 [SB-317658]  20%
15. O=C(Nc1n[nH]c2cc(-c3cccs3)ccc12)C1CC1 [SB-731284]  20%
16. CCn1cnc2c(NCc3ccccc3)ncnc21 [SKF-96418]  18%
17. Cc1cc(-c2c(-c3ccc(F)cc3)ncn2CCCN2CCOCC2)nc(N)n1 [SB-222517]  17%
18. Cc1nn2c(=O)cc(N3CCO[C@H](C)C3)nc2n1Cc1cccc(Cl)c1Cl [GSK2373693]  16%
19. CN(c1ccc(F)c(NC(=O)c2cccc(OC(C)(C)C#N)c2Cl)c1)c1ccc2nc(NC(=O)C3CC3)sc2n1  9%
20. Cl.O=C(Nc1ccc(Oc2ccc3[nH]c(NC(=O)c4ccco4)nc3c2)cc1)Nc1cc(C(F)(F)F)ccc1F [GW683134]  2%
21. Cc1ccc(NC(=O)c2ccnc(N3CCCCC3)c2)cc1-c1ccc(C(=O)NCC2CC2)cc1 [GW775610]  1%
22. c1ccc(Oc2ccc(Nc3ccnc4cc(-c5ccc(CN6CCCCC6)o5)ccc34)cc2)nc1 [GW567143]  1%
23. O=C(Nc1n[nH]c2nc(-c3cccc(O)c3)ccc12)C1CC1 [SB-711805]  0%
24. Cc1ccc(NC(=O)c2ccc(Cl)c(Cl)c2)cc1-c1ccc(C(=O)Nc2ccncc2)cc1 [GSK1398460]  0%
25. O=C(Nc1n[nH]c2nc(-c3ccccc3)ccc12)C1CC1 [SB-708999]  0%
26. COC(=O)Nc1nc2cc(Oc3ccc(NC(=O)Nc4cccc(SC)c4)cc3)ccc2[nH]1.Cl [GW697999]  0%
27. CC(C)NCC(Cc1ccccc1)NC(=O)c1cc(Br)c(-c2ccnc3[nH]ccc23)s1.Cl.Cl (stereo not shown) [GSK1383281]  0%
28. N#Cc1cnc2cc(-c3cnc(CNCCN4CCOCC4)s3)ccc2c1Nc1ccc(Oc2ccccc2)cc1 [GW664114]  0%
29. CN(c1ccc(NC(=O)Nc2cccc(Cl)c2)cc1)c1ccnc(N)n1.Cl [GW830707]  0%
30. COc1ccc(C2=C(Nc3cccc(O)c3)C(=O)NC2=O)cc1 [SB-390766]  0%
31. Nc1cccc(-c2ccc3c(N)n[nH]c3c2)c1 [GSK2193613]  0%
32. COc1ccc(NC(=O)c2ccoc2)cc1-c1ccc(C(=O)NCC2CC2)cc1 [GW810437]  0%
33. Cc1ccc(Nc2ccnc(Nc3ccc(C)c(F)c3)n2)cc1O.Cl [GW582868]  0%
34. COc1cccc(C2=C(Nc3cccc(O)c3)C(=O)NC2=O)c1 [SB-390771]  0%
35. Cc1cc(-c2ccnc(Nc3cccc(C#N)c3)n2)cc(C)c1O [GSK1440913]  0%
36. Cn1cc(-c2ccc3c(c2)CCN3C(=O)Cc2cc(F)cc(F)c2F)c2c(N)ncnc21 [GSK2634140]  0%
37. COc1cccc(NC(=O)NCCNc2ccnc(Nc3ccc(F)cc3)n2)c1 [GSK1379879]  0%
